Pf Dd2 inh: inhibitors of Plasmodium falciparum Dd2 growth; P. falciparum Dd2 growth, SYBR Green, 72 h; Potency, µM (top dose mostly 28.9 µM), for the others: at the top dose activity, negative = inhibition, most hits filed as inhibitors; AID 1347417; 120,000 tested, 4.3% active; active = well fitted inhibition curve with a large enough effect;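 also: plate controls were DMSO vehicle for no effect and reference drug for full effect; nearly all actives have a fitted effect of over 65% in size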
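Infected erythrocytes (Dd2, 0.3% parasitemia, 2.5% hematocrit final) are added to compound in RPMI-1640/Albumax II medium, grown 72 h at 37C in low oxygen, then lysed with saponin/Triton-X containing SYBR Green and read by fluorescence.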
Starred values were filed as active, the others as inactive; i = inactive; [ ] = another dose, or the depositor's remark. This is one part of a sample in which hits are shown more often than they occur. Potency is read from the fitted curve at half-maximal effect.

SMILES | Pf Dd2 inh
Cc1ccc(NC(=O)C(=O)NCC(c2ccc3c(c2)OCO3)N2CCN(c3ccccc3)CC2)cc1 (stereo not drawn) | -1.8%
Cc1ccc(CN2C(=O)[C@@H]3C[C@@H](O)CN3C3(CN(Cc4ccccc4Cl)C3)C2=O)o1 | -23.5%[44.1 µM]
Cc1nn(CCC#N)c(C)c1[C@@H]1C=C[C@@H](NC(=O)Nc2ccccc2)C1 | -15.7%[44.1 µM]
COc1ccccc1NC(=O)c1ccccc1NC(=O)c1ccccc1 | -0.8%
O=C1COc2ccc(-c3ccncc3)nc2CN1Cc1ccccc1 | i
Cn1nc(C2CCN([S+](=O)([O-])c3cccc(C(F)(F)F)c3)CC2)[nH]c1=O | -11.4%
Cc1cc(OCCN2CCOCC2)c(C)c2c1CC[C@@H]([C@H](C)C(=O)N1CCCCC1)C2 | 11.2µM*
CCc1cccc(C)c1Nc1c(-c2ccc(N(C)C)cc2)nc2cnccn12 | -22.0%
COC(=O)[C@H]1CN(C(=O)NC(C)C)CCN1S(C)(=O)=O | -18.1%[44.1 µM]
CC(C)C[C@@H]1N[C@H](C(=O)NCC2CC2)Cc2cn(Cc3ccccn3)c3cccc1c23 | -23.4%[44.1 µM]
Cc1cnc(CC2CCN(S(=O)(=O)c3ccc4c(c3)CCC4)C2)n1CC1CC1 (stereo not drawn) | -16.2%
O=C(NC1CCCCC1)N[C@H]1CCN2C(=O)c3cc(-c4ccccc4)ccc3NC(=O)[C@H]12 | 8.3%[44.1 µM]
CCCCc1cc(C[C@@H]2C[C@H](NC(C)=O)C2(C)C)no1 | i
COc1ccc2nc(N(Cc3cccnc3)C(=O)C3CCCCC3)sc2c1 | 2.51µM*
COc1ccc(Cl)cc1NC(=O)CN1C(=O)NC2(CCCCC2)C1=O | i
O=c1[nH]c2ccccc2n1C1CCN(c2nccc(-c3cccnc3)n2)CC1 | 11.2µM*
Cc1cc(C(F)(F)F)nn1CC(=O)NCCn1c(C)cnc1C1CCC1 | -2.8%
Cc1nnc([C@@H]2CC(F)(F)CN2C(=O)c2n[nH]c3ccccc23)o1 | -2.0%
COc1cccc(-c2nc(N3CCOCC3)cc3c2CN(Cc2ccccc2)C3=O)c1OC | 11.2µM*
CC(=O)Nc1ccc(NC(=O)CCNc2c(-c3ccc(F)cc3)nc3cnccn23)cc1 | 8.0%
Cc1cc(C)n(CC(=O)N2CC(F)(F)C[C@H]2c2nc(C3CC3)no2)n1 | 20.1%
Cc1cc(CNC(=O)c2cccc(F)c2F)c2[nH]c(C)c(C)c2c1 | 10µM*
CC(=O)NCC12CCCC=C1N(C)C(=O)CC2 (stereo not drawn) | i
O=C([C@@H]1C[C@H](F)CN1C(=O)Cc1ccc(F)cc1)N1CCCCC1 | 65.5%
NC(=O)c1ccc(-c2nc3c([nH]2)CN(c2ncnc4ccsc24)CC3)cc1 | 10µM*
SMILES | Pf Dd2 inh
CN1CCN(C(=O)c2ccc3c(c2)N(Cc2ccc(C(F)(F)F)cc2)C(=O)c2ccccc2S3)CC1 | 0.398µM*
CCc1ccc(NC(=O)CC(c2cc(OC)c(OC)c(OC)c2)N2Cc3ccccc3C2=O)cc1 (stereo not drawn) | -19.4%
COc1cccc(-c2cc(-c3cn[nH]c3)c3cncn3c2)c1 | i
CCN1CCN(c2nc3c(s2)CN(Cc2ccco2)CC3)CC1 | -9.8%
Cc1nc(N2CCC(NC(=O)c3ccccc3F)CC2)cc(C(F)(F)F)n1 | i
CC(=O)N1CCc2c(sc3c2c(=O)n(-c2ccccc2C)c(=O)n3Cc2cccc(F)c2)C1 | -15.8%
COc1ccc(OCc2nc3c(n2Cc2ccccc2)C(=O)N(CC2CC2)CCN3)cc1OC | -12.3%
COC1CCC12CCN(C(=O)Nc1ccccc1F)CC2 (stereo not drawn) | -4.3%
O=C1CCN(C(=O)C2(c3ccccc3)CC2)CCCCCCN1 | -22.6%
Fc1ccc(OCc2nc(-c3nnn4c3COC(c3ccccc3Cl)C4)no2)cc1 (stereo not drawn) | -6.0%
CC(=O)N1CCC(N[C@@H]2CO[C@H](CNC(=O)c3ccccc3)[C@H]2O)CC1 | 34.3%[44.1 µM]
CC(C)(C)c1ccnc(N[C@H]2CO[C@H]3[C@@H]2OC[C@@H]3NC(=O)NCc2ccccc2)n1 | 5.01µM*
COc1cc(C2CC(=O)N(Cc3cccc(F)c3)c3ccccc3S2)cc(OC)c1OC (stereo not drawn) | 4.47µM*
CC(=O)N1CCCC1c1nc(C2CN(C(=O)c3ccsc3)C2)no1 (stereo not drawn) | -18.8%
OCC1CN(C2CCC2)CC12CCN(Cc1cc(F)c(F)c(F)c1)CC2 (stereo not drawn) | -11.6%
CS(=O)(=O)NC[C@H]1O[C@@H](CO)[C@@H](O)[C@H]1N1CCc2ccccc2C1 | -7.9%[44.1 µM]
COCC1CN(C2CCC2)CC12CCN(C(=O)c1cccs1)CC2 (stereo not drawn) | -11.5%
CN1CCC2(C1)CN(CC1CCOCC1)c1ccc(C(=O)NCCOc3ccccc3)cc12 (stereo not drawn) | i
Cc1nc(N2CCN(C(=O)Cc3ccccc3Cl)CC2)cc(C(F)(F)F)n1 | -17.9%
COc1cc(CNCc2cnn(C)c2C)ccc1OCC(O)CN1CCSCC1 (stereo not drawn) | -12.5%
O=C(c1ccccn1)N1CCC(N(Cc2cccnc2)C2CCOCC2)CC1 | i
CC(C)NC(=O)c1cccc2c1CCN2C(=O)C1CC1 | 26.4%
Cc1cc(C)c2oc(-c3ccc(NC(=O)c4cc(Br)ccc4Cl)cc3)nc2c1 | 10µM*
